# Results as given in ChEMBL document CHEMBL1961873, “Compounds: GSK PKIS; Assays: Nanosyn kinase panel” (2012).
# Legend:
# [1] = target: Serine/threonine-protein kinase 26 (Homo sapiens) (UniProt Q9P289); details: at 1 µM;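 note: mean inhibition of MST4 kinase activity, reported from the GSK PKIS inhibitor-set screening panel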
# [2] = target: Serine/threonine-protein kinase PAK 1 (Homo sapiens) (UniProt Q13153); details: at 0.1 µM
# [3] = target: Serine/threonine-protein kinase PAK 1 (Homo sapiens) (UniProt Q13153); details: at 1 µM
# [4] = target: Serine/threonine-protein kinase PAK 2 (Homo sapiens) (UniProt Q13177); details: at 0.1 µM
# [5] = target: Serine/threonine-protein kinase PAK 2 (Homo sapiens) (UniProt Q13177); details: at 1 µM
# [6] = target: Serine/threonine-protein kinase PAK 3 (Homo sapiens) (UniProt O75914); details: at 0.1 µM
# [7] = target: Serine/threonine-protein kinase PAK 3 (Homo sapiens) (UniProt O75914); details: at 1 µM
# [8] = target: Serine/threonine-protein kinase PAK 5 (Homo sapiens) (UniProt Q9P286); details: at 0.1 µM
# [9] = target: Serine/threonine-protein kinase PAK 5 (Homo sapiens) (UniProt Q9P286); details: at 1 µM
# [10] = target: Serine/threonine-protein kinase PAK 6 (Homo sapiens) (UniProt Q9NQU5); details: at 0.1 µM
# [11] = target: Serine/threonine-protein kinase PAK 6 (Homo sapiens) (UniProt Q9NQU5); details: at 1 µM
# [12] = test system: Tyrosine-protein kinase ABL1 (Homo sapiens), P00519 [E255K]; details: at 0.1 µM
# [13] = test system: Tyrosine-protein kinase ABL1 (Homo sapiens), P00519 [E255K]; details: at 1 µM
# [14] = test system: Tyrosine-protein kinase ABL1 (Homo sapiens), P00519 [H396P]; details: at 0.1 µM
# [15] = test system: Tyrosine-protein kinase ABL1 (Homo sapiens), P00519 [H396P]; details: at 1 µM
# [16] = test system: Tyrosine-protein kinase ABL1 (Homo sapiens), P00519 [M351T]; details: at 0.1 µM
# [17] = test system: Tyrosine-protein kinase ABL1 (Homo sapiens), P00519 [M351T]; details: at 1 µM
# [18] = test system: Tyrosine-protein kinase ABL1 (Homo sapiens), P00519 [Q252H]; details: at 0.1 µM
# [19] = test system: Tyrosine-protein kinase ABL1 (Homo sapiens), P00519 [Q252H]; details: at 1 µM
# [20] = test system: Tyrosine-protein kinase ABL1 (Homo sapiens), P00519 [T315I]; details: at 0.1 µM
# Chain of Serine/threonine-protein kinase PAK 6 (Homo sapiens) (Q9NQU5 whole entry, looked up): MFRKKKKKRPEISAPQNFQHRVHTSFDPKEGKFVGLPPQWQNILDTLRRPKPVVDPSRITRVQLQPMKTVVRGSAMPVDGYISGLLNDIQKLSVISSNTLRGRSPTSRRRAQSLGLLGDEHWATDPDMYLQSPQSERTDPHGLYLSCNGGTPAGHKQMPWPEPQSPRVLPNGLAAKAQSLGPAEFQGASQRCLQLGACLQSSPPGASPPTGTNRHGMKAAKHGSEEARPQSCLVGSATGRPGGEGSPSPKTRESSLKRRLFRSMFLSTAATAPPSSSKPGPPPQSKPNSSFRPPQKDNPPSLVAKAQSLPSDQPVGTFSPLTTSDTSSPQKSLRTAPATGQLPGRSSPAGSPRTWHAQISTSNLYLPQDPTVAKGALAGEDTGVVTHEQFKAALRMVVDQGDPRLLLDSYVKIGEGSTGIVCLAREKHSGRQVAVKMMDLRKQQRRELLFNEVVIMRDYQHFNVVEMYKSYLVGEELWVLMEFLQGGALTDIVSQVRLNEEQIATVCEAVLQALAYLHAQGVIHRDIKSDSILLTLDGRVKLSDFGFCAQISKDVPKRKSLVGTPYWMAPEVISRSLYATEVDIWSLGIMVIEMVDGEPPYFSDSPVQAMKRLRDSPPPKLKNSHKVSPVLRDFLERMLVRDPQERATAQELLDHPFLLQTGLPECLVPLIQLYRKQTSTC
# Chain of Serine/threonine-protein kinase PAK 3 (Homo sapiens) (O75914 whole entry, looked up): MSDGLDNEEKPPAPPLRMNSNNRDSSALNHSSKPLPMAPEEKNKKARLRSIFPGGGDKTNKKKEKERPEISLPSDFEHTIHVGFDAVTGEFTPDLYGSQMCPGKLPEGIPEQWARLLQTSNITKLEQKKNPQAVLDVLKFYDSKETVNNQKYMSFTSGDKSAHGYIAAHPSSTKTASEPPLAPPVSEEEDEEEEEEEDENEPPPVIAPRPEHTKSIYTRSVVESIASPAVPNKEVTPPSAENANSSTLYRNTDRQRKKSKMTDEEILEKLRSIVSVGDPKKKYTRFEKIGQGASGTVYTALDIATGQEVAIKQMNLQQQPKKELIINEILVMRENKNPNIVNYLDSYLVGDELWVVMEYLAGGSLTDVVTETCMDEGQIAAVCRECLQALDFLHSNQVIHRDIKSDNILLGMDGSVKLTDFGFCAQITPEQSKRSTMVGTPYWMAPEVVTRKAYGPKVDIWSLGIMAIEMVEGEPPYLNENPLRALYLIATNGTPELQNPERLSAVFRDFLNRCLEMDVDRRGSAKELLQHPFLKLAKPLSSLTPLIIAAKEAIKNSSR
# Chain of Serine/threonine-protein kinase 26 (Homo sapiens) (Q9P289 2-416 limits assumed): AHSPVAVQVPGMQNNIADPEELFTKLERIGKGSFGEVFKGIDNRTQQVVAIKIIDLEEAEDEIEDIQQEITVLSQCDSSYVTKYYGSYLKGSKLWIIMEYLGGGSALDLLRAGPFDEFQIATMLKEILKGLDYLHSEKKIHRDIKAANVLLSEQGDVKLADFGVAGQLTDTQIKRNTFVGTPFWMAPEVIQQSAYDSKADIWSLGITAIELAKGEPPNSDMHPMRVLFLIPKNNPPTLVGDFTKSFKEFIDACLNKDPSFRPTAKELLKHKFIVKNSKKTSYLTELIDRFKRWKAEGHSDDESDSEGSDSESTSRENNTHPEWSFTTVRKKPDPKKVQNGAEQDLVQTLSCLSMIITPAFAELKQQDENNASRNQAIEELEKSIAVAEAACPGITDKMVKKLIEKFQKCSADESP
# Chain of Serine/threonine-protein kinase PAK 5 (Homo sapiens) (Q9P286 whole entry, looked up): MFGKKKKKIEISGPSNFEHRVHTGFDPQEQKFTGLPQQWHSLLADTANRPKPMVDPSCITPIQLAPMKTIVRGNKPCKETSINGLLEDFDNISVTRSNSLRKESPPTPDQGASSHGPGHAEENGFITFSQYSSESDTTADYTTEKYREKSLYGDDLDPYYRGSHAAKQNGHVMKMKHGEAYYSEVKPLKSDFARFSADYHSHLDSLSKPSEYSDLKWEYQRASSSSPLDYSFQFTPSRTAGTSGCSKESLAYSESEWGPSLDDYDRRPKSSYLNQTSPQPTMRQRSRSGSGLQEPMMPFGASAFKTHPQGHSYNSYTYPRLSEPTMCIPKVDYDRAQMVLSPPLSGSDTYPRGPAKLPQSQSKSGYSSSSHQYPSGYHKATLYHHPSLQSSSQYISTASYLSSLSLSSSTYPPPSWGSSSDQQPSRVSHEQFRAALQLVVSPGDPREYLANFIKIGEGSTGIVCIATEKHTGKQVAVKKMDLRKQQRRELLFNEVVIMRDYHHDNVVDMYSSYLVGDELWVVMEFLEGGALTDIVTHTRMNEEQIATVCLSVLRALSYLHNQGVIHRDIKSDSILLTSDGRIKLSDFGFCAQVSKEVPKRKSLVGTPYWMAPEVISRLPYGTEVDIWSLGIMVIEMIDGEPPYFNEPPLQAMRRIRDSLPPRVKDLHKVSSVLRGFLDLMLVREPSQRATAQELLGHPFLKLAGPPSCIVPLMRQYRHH
# Chain of Serine/threonine-protein kinase PAK 2 (Homo sapiens) (Q13177 whole entry): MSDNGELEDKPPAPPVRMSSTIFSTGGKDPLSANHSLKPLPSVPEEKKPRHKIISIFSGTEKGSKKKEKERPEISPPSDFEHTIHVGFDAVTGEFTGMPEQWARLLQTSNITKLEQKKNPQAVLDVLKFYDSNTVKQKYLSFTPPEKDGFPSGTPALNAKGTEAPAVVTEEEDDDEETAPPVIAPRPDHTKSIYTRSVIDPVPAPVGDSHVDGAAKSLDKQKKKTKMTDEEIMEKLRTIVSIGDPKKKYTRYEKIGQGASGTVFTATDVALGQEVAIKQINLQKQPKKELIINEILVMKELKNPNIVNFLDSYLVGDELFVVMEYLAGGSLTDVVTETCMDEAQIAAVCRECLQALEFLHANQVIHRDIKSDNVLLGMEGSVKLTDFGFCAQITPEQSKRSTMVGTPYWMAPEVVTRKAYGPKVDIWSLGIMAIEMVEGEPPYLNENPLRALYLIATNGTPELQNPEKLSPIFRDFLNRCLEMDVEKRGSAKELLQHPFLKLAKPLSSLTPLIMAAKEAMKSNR
# Chain of Serine/threonine-protein kinase PAK 1 (Homo sapiens) (Q13153 whole entry): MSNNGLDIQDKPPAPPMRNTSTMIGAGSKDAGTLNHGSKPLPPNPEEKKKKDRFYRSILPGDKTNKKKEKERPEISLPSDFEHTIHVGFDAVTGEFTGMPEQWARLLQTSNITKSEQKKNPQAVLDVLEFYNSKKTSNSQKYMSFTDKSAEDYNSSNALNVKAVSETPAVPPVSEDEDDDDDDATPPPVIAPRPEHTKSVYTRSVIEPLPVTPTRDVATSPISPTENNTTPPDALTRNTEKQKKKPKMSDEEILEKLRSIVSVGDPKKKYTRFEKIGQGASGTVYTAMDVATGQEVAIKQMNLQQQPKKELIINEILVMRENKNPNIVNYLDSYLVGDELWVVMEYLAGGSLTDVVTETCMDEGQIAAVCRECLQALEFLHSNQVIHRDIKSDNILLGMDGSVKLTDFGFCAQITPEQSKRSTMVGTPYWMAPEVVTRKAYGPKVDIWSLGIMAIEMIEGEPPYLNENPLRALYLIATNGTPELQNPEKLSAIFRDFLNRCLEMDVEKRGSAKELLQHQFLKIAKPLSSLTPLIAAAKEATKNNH
Compound,inhibition [1] [%],inhibition [2] [%],inhibition [3] [%],inhibition [4] [%],inhibition [5] [%],inhibition [6] [%],inhibition [7] [%],inhibition [8] [%],inhibition [9] [%],inhibition [10] [%],inhibition [11] [%],inhibition [12] [%],inhibition [13] [%],inhibition [14] [%],inhibition [15] [%],inhibition [16] [%],inhibition [17] [%],inhibition [18] [%],inhibition [19] [%],inhibition [20] [%]
O=C(O[C@H]1CN[C@H](C#Cc2cc3ncnc(Nc4ccc5c(cnn5Cc5ccccc5)c4)c3s2)C1)N1CCOCC1,2.02,2.28,0.73,-1.9,-1.35,-0.09,0.69,-0.12,-1.71,3.43,0.8,0.73,0.29,-0.26,1.3,2.14,-0.2,0.53,0.83,-1.97
COc1cccc(-n2ncc3c(N/N=C/c4ccc(C(=O)NCCN(C)C)cc4)ncnc32)c1,0.63,7.17,5.32,1.01,1.56,2.69,3.69,12.8,7.55,1.68,12.9,92.1,94.7,93.9,95,92.3,95.5,94.2,95.4,84.6
COc1cccc(Nc2nccc(-c3cnn4ncccc34)n2)c1,3.21,2.05,2.16,1,2.62,1.1,1.63,8.25,5.51,1.43,5.36,5.54,23.1,8.68,41.2,8.35,45,9.38,46.5,3.94
COc1c(C(N)=O)cc(-c2ccc(Cl)cc2)cc1-c1ccc(S(N)(=O)=O)cc1,1.45,6.68,12.1,2.72,2.55,4.51,7.97,6.72,3.56,-7.76,-4.53,2.38,3.7,3.77,5.78,1.02,1.14,3.13,5.89,3.24
Cc1cc(O)cc(C)c1/C=C/c1cncc(C(N)=O)c1,-0.01,1.07,3.22,0.07,-0.24,2.43,2.79,9.11,0.51,9.09,10.6,15.7,61,20.4,70.1,18.5,69,18.7,67.5,2.31
O=C(Nc1n[nH]c2nnc(-c3cccnc3)cc12)C1CC1,1.72,-0.56,2.67,-0.8,-0.23,-0.23,0.64,-4.39,-1.42,-7.92,-4.92,-1.11,1.39,0.14,3.4,2.2,3.78,0.59,2.57,-0.5
c1ccc(-c2n[nH]cc2-c2ccnc(-c3ccc(OCCn4ccnc4)cc3)c2)nc1,3.16,1.76,3.78,-0.68,0.37,-0.22,-2.41,-0.74,4.05,-3.76,-6.97,23.1,71.2,46.9,88.1,43.8,87.2,25.9,73.4,3
CNC(=O)c1sc(-n2cnc3cc(OC)c(OC)cc32)cc1OCc1ccccc1C(F)(F)F,4.9,2.95,1.15,0.12,0.57,4.1,2.98,1.27,0.17,-2.28,-4.28,1.88,9.07,3.16,10.5,0.2,6.66,4.26,7.88,1.96
CS(=O)(=O)CCNCc1ccc(-c2ccc3ncnc(Nc4ccc(OCc5cccc(C(F)(F)F)c5)cc4)c3c2)o1,0.42,8.38,7.33,1.38,3.12,5.6,9.88,4.72,5.29,-8.96,-8.87,0.33,2.52,3.55,4.29,-0.21,1.37,3.36,4.5,1.82
COc1ccccc1-c1cc(/C=C2\C(=O)Nc3ncc(Br)cc32)cc(Br)c1O,13.5,6.7,6.23,1.92,2.48,4.55,5.35,0.29,0.44,-1.24,-6.64,5.22,22.3,6.17,21.9,5.09,19.8,6.3,20.5,1.82
N#Cc1cccc(Nc2ncc(-c3ccccc3)o2)c1,-0.74,-2.44,-0.39,0.33,-0.77,2.61,2.5,-5.2,1,3.79,-3.46,1.93,13.5,4.61,26.9,2.88,27.1,3.25,21.2,2.21
CS(=O)(=O)CCNCc1ccoc1-c1ccc2ncnc(Nc3ccc(OCc4ccccc4)cc3)c2c1,-0.88,-2.84,-0.82,-0.75,-2.34,-3.57,-0.05,-0.34,3.51,-5.6,-2.12,-3.3,0.24,0.81,-0.01,0.87,-0.25,1.54,1.56,1.58
CC1=C(C(=O)Nc2ccc3[nH]nc(C)c3c2)C(c2ccc(C(F)(F)F)cc2)CC(=O)N1 (stereo not given),-2.31,4.1,3.72,1.78,1.55,2.35,2.95,10.3,-2.13,-0.15,6.01,2.57,3.48,4.06,4.03,1.49,4.65,4.49,3.3,3.82
CCS(=O)(=O)c1ccc(OC)c(Nc2ncc(-c3cccc(F)c3)o2)c1,-0.44,9.43,11.2,1.97,2.27,6,9.2,7.29,9.85,-7.56,-6.17,30.8,80.4,40.8,85.8,38.6,85,41.9,86.4,4.78
CCN1CCC(C(=O)Nc2n[nH]c3nnc(-c4cccc(F)c4F)cc23)CC1,0.11,-3.4,-3.06,-1.1,-2.04,-0.81,-0.69,0,1.08,-5.45,-6.98,-0.54,0.15,0.08,-0.56,-0.54,-0.16,-1.28,-1.04,0.53
Cc1cc(O)cc(C)c1/C=C/c1cncc(C(=O)OC(C)(C)C)c1,2.31,5.41,2.7,-0.11,0.96,2.25,2.76,0.52,4.26,2.02,-0.98,4.42,21.6,7.59,35,9.08,46,11.7,52.5,1.3
CN(c1ccc(NC(=O)NCCN2CCOCC2)cc1)c1ccnc(Nc2ccc(CS(C)(=O)=O)cc2)n1,0.96,4.31,4.43,2.52,1.58,4.14,3.94,12.2,13.5,3.99,9.1,2.54,14.2,4.8,26.3,3.59,36.8,8.57,39.3,6.6
COc1cc(N2CCN(C(C)C)CC2)ccc1Nc1nc(Nc2cccc3ncccc23)c2cc[nH]c2n1,1.78,0.3,-1.25,0.87,-0.27,-1.68,-0.48,-2.43,-1.65,1.57,-4.19,0.09,0.59,2.17,3.86,2.31,3.99,1.61,3.51,1.61
Fc1cccc(COc2ccc(Nc3ncncc3C#Cc3ccccc3)cc2Cl)c1,0.47,4.22,6.2,1.86,2.71,4.76,5.44,1.61,0.61,1.93,-8.4,3.27,5.06,3.58,4.02,0.94,5.32,4.91,3.96,4.11
NS(=O)(=O)c1ccc(N/N=C2\C(=O)Nc3ccc(C(=O)NCc4ccncc4)cc32)cc1,6.51,4.25,4.68,2.01,2.49,4.5,4.65,9.16,11.3,-4.52,12.5,0.9,10,2.55,15,1.51,13.2,1.73,11.6,2.6
CS(=O)(=O)Nc1ccc(-c2cc(-c3ccccc3)cc(C(N)=O)c2N)cc1,-0.88,4.98,4.78,-0.21,-0.16,0.92,3.38,1.42,0.16,-9.24,-8.25,1.39,2.13,1.72,3.82,0.69,2.62,2.8,3.07,0.02
N#Cc1ccc2c(-c3ccnc(NC4CC4)n3)c(-c3ccc(F)cc3)nn2c1,-1.31,-1.35,7.43,0.74,0.16,1.37,2.53,1.73,3.22,-5.39,-2.35,-0.39,0.55,-0.57,3.93,-0.71,3.61,0.81,4.72,-0.18
CC1(C)CC(n2cnc(-c3ccc(F)cc3)c2-c2ccnc(N)n2)CC(C)(C)N1,-4.55,0.1,2.11,-0.56,0.36,0.33,0.79,4.67,0.79,1.59,-4.18,1.94,2.09,0.18,0.59,2.43,0.27,0.65,0.31,1.92
COC(=O)Nc1nc2ccc(Oc3ccc(NC(=O)Nc4cc(C(F)(F)F)ccc4F)cc3)cc2s1,1.71,-2.89,1.52,-1.5,-0.42,-1.09,0.28,0.53,-1.37,2.82,-8.13,17.2,66.8,65.9,92.3,76.6,93.3,75.1,91.4,78.8
COc1ccc2ncn(-c3cc(O[C@H](C)c4ccccc4C(F)(F)F)c(C(N)=O)s3)c2c1,13.1,-0.34,2.49,-1.58,-0.3,-2.52,0.02,-6.5,-1.3,-7.06,-8.65,-0.4,-1.92,-0.02,2.03,0.8,1.91,-0.3,2.05,0.03
Cc1c2ccc(N(C)c3ccnc(Nc4cccc(S(N)(=O)=O)c4)n3)cc2nn1C,-1.81,7.49,5.47,3.47,3.15,4.74,7.28,1.63,-1.02,2.18,-6.14,19.6,67.6,37.9,81.6,39.5,84.8,42.9,83.6,11.3
